# PubChem BioAssay (NCATS)
# Where “and” joins values, the source holds several entries; their conditions need not be identical. Identical values can stand only once. Inconclusive results are not listed. Where a call stands in place of a potency, no number is given. A number with no mark means an inactive call. Calls of active or inactive are those of the source. Calls come from the whole dose curve; as a rule, active = well fitted curve in the direction sought with a large enough effect; inconclusive = small, poorly fitted or top-dose-only effect, or another doubt; inactive = no such curve, though single readings can be large; an effect the other way counts as inactive or inconclusive.
# Tests used:
# CRL-7250 [1] = test: Cytotoxic Profiling of Annotated Libraries Using Quantitative High-Throughput Screening (AID 1296008); settings: Five cell lines viability, CellTiter-Glo ATP luminescence, 48-72 h; max response: active compounds read low; note: nearly all actives have a fitted effect of over 60% in size; note: potency is the fitted concentration of half-maximal effect
# Outline: (§1)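 Compounds were pin-transferred onto cells and incubated 48 or 72 hr at 37 degree Celsius, 95% humidity. CellTiter-Glo was added, plates sat 10 min at room temperature, then ATP-coupled luminescence was imaged as the viability read-out.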
# HEK293 = test: as above; settings: Five cell lines viability, CellTiter-Glo ATP luminescence, 48-72 h; max response: active compounds read low
# Outline: as §1
# HaCat [2] = test: as above; settings: Five cell lines viability, CellTiter-Glo ATP luminescence, 48-72 h; max response: active compounds read low
# Outline: as §1
# NIH3T3 [3] = test: as above; settings: Five cell lines viability, CellTiter-Glo ATP luminescence, 48-72 h; max response: active compounds read low
# Outline: as §1
# MCC-13 = test: qHTS assay to identify novel small-molecules to repurpose for Merkel cell carcinoma treatment (AID 1296009); settings: MCC and control cell lines, CellTiter-Glo viability, 72 h; series mostly up to 46 µM; note: nearly all actives have a fitted effect of over 60% in size; note: potency is the fitted concentration of half-maximal effect
# Outline: (§2)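 Cells exposed to NPC (8-point) and MIPE (11-point) compound dilutions for 72 hr at 37 degree celsius; viability read by CellTiter-Glo luminescence, normalized to no-cell and DMSO in-plate controls.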
# MCC-26 = test: as above; settings: MCC and control cell lines, CellTiter-Glo viability, 72 h; series mostly up to 46 µM
# Outline: as §2
# MKL-1 = test: as above; settings: MCC and control cell lines, CellTiter-Glo viability, 72 h; series mostly up to 46 µM
# Outline: as §2
# MKL-2 = test: as above; settings: MCC and control cell lines, CellTiter-Glo viability, 72 h; series mostly up to 46 µM
# Outline: as §2
# NIH3T3 [4] = test: as above; settings: MCC and control cell lines, CellTiter-Glo viability, 72 h; at 44.8 µM (top of the series) unless noted
# Outline: as §2
# UISO = test: as above; settings: MCC and control cell lines, CellTiter-Glo viability, 72 h; series mostly up to 46 µM
# Outline: as §2
# WaGa = test: as above; settings: MCC and control cell lines, CellTiter-Glo viability, 72 h; series mostly up to 46 µM
# Outline: as §2
# C33A = test: Primary qHTS to identify gynecologic anti-cancer compounds using libraries of approved drugs and bioactive compounds (AID 1345084); settings: Gynecologic cancer cell panel viability, ATPlite luminescence, 48 h; series mostly up to 57.5 µM; note: nearly all actives have a fitted effect of over 55% in size
# Outline: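 Measured: luminescence after ATPlite addition (15 min, RT). Exposure: 48 h, 37 C, 5% CO2.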
# KB-3-1 = test: Cytotoxic Profiling of Annotated Libraries Using Quantitative High-Throughput Screening (AID 1296008); settings: Five cell lines viability, CellTiter-Glo ATP luminescence, 48-72 h; max response: active compounds read low; note: nearly all actives have a fitted effect of over 60% in size; note: potency is the fitted concentration of half-maximal effect
# Outline: as §1
# HEK293T = test: qHTS assay to identify novel small-molecules to repurpose for Merkel cell carcinoma treatment (AID 1296009); settings: MCC and control cell lines, CellTiter-Glo viability, 72 h; at 44.8 µM (top of the series) unless noted; note: nearly all actives have a fitted effect of over 60% in size; note: potency is the fitted concentration of half-maximal effect
# Outline: as §2
# HACAT [5] = test: as above; settings: MCC and control cell lines, CellTiter-Glo viability, 72 h; at 44.8 µM (top of the series) unless noted
# Outline: as §2
# TAB109 = test: qHTS profiling for inhibitors of Plasmodium falciparum proliferation (AID 504749); note: nearly all actives have a fitted effect of over 60% in size; settings: P. falciparum in erythrocytes, SYBR Green DNA, 72 h; series mostly up to 28.7 µM
# Outline: (§3)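 P. falciparum-infected erythrocytes (0.3% parasitemia, 2.5% hematocrit final) were exposed to compounds for 72 h at 37 C in 5% CO2, then lysed with SYBR Green buffer overnight at room temperature; parasite DNA fluorescence was normalized to artemisinin and DMSO controls.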
# TAB113 = test: as above; settings: P. falciparum in erythrocytes, SYBR Green DNA, 72 h; series mostly up to 28.7 µM
# Outline: as §3
# TAB165 = test: as above; settings: P. falciparum in erythrocytes, SYBR Green DNA, 72 h; series mostly up to 28.7 µM
# Outline: as §3
# W2 = test: as above; settings: P. falciparum in erythrocytes, SYBR Green DNA, 72 h; series mostly up to 28.7 µM
# Outline: as §3
# CRL-7250 [6] = test: qHTS assay to identify novel small-molecules to repurpose for Merkel cell carcinoma treatment (AID 1296009); settings: MCC and control cell lines, CellTiter-Glo viability, 72 h; at 44.8 µM (top of the series) unless noted; note: nearly all actives have a fitted effect of over 60% in size; note: potency is the fitted concentration of half-maximal effect
# Outline: as §2
smiles,measurement,setting,value
CCC(=O)O[C@@H]1C=C2CCC3C(CCC4(C)C3CC[C@@H]4OC(=O)CC)C2CC1 (stereo partly drawn),max response,CRL-7250 [1],-3.72%
same,max response,HEK293,2.37%
same,max response,HaCat [2],-20.7%
same,outcome,NIH3T3 [3],inactive
same,Potency,MCC-13,inactive
same,Potency,MCC-26,inactive
same,Potency,MKL-1,inactive
same,Potency,MKL-2,inactive
same,outcome,NIH3T3 [4],inactive
same,Potency,UISO,inactive
same,Potency,WaGa,inactive
same,Potency,C33A,inactive
COc1ccc2c(c1)[C@]13CCCCC1C(C2)N(C)CC3 (stereo partly drawn),max response,CRL-7250 [1],4.77%
same,outcome,HEK293,inactive
same,max response,HaCat [2],-2.03%
same,max response,KB-3-1,9.18%
same,outcome,NIH3T3 [3],inactive
same,outcome,HEK293T,inactive
same,Potency,MCC-13,inactive
same,Potency,MCC-26,inactive
same,Potency,MKL-1,inactive
same,Potency,MKL-2,inactive
same,outcome,NIH3T3 [4],inactive
same,Potency,UISO,inactive
same,Potency,WaGa,inactive
C#C[C@]1(O)C=C[C@@H]2[C@@H]3CCC4=CC(=O)CC[C@@H]4[C@H]3CC[C@@]21CC,max response,CRL-7250 [1],-4.4%
same,max response,HEK293,-3.75%
same,outcome,HaCat [2],inactive
same,max response,NIH3T3 [3],-5.86%
same,outcome,HACAT [5],inactive
same,Potency,MCC-13,inactive
same,Potency,MCC-26,inactive
same,Potency,MKL-1,inactive
same,Potency,MKL-2,inactive
same,Potency,UISO,inactive
same,Potency,WaGa,inactive
Nc1c(Cl)c(Cl)c(Cl)c(Cl)c1Cl,max response,CRL-7250 [1],-6.12%
same,max response,HEK293,-6.61%
same,max response,HaCat [2],-3.9%
same,max response,KB-3-1,-13%
same,max response,NIH3T3 [3],2.9%
same,Potency,MCC-13,inactive
same,Potency,MCC-26,inactive
same,Potency,MKL-1,inactive
same,Potency,MKL-2,inactive
same,Potency,UISO,inactive
same,Potency,WaGa,inactive
same,Potency,C33A,inactive
C#CC1(O)CCC2C3CCC4=CC(=O)CCC4(C)C3CCC21C (stereo not drawn),Potency,TAB109,inactive
same,Potency,TAB113,inactive
same,Potency,TAB165,inactive
same,Potency,W2,inactive
same,max response,CRL-7250 [1],-20.8%
same,max response,HEK293,-10.4%
same,max response,HaCat [2],-0.0987%
same,max response,KB-3-1,-11.2%
same,max response,NIH3T3 [3],0.477%
same,Potency,MCC-13,inactive
same,Potency,MKL-1,inactive
same,Potency,MKL-2,inactive
same,Potency,UISO,inactive
same,Potency,WaGa,inactive
CC(C)(O)C(=O)Nc1ccc([N+](=O)[O-])c(C(F)(F)F)c1,max response,CRL-7250 [1],-26.4%
same,max response,HEK293,-21.8%
same,max response,HaCat [2],-2.45%
same,max response,KB-3-1,-3.83%
same,outcome,NIH3T3 [3],inactive
same,Potency,MCC-13,inactive
same,Potency,MKL-1,inactive
same,outcome,NIH3T3 [4],inactive
same,Potency,UISO,inactive
C=CCON=C(C[C@H]1O[C@@H]2O[C@]3(C)CC[C@@H]4[C@H](C)CC[C@@H]([C@H]1C)[C@@]24OO3)[C@H]1O[C@@H]2O[C@]3(C)CC[C@H]4[C@H](C)CC[C@@H]([C@@H]1C)[C@@]24OO3,Potency,CRL-7250 [1],935 nM (active)
same,Potency,HEK293,235 nM (active)
same,Potency,HaCat [2],2960 nM (active)
same,Potency,KB-3-1,1320 nM (active)
same,Potency,MKL-1,1180 nM (active)
same,Potency,WaGa,1050 nM (active)
O=C(Nc1ccncc1)C(=O)c1cn(Cc2ccc(Cl)cc2)c2ccccc12,Potency,CRL-7250 [1],296 nM (active)
same,Potency,HEK293,37.2 nM (active)
same,Potency,KB-3-1,46.9 nM (active)
same,Potency,NIH3T3 [3],52.6 nM (active)
CC(=Cc1csc(C)n1)[C@@H]1C[C@H]2O[C@]2(C)CCC[C@H](C)[C@@H](O)[C@@H](C)C(=O)C(C)(C)[C@@H](O)CC(=O)O1,max response,CRL-7250 [1],-93.2%
same,max response,HEK293,-85.5%
same,max response,HaCat [2],-55%
same,Potency,KB-3-1,0.1 nM (active)
same,max response,NIH3T3 [3],-85.8%
same,Potency,MCC-13,inactive
same,Potency,MKL-1,inactive
same,Potency,MKL-2,inactive
same,Potency,WaGa,inactive
C=CC(=O)NCNC(=O)C=C,max response,CRL-7250 [1],-10.1%
same,max response,HaCat [2],-16.1%
same,max response,KB-3-1,1.85%
same,max response,NIH3T3 [3],-14.2%
same,outcome,HEK293T,inactive [at 92 µM]
same,Potency,MCC-13,inactive
same,Potency,MCC-26,inactive
same,Potency,MKL-1,inactive
same,Potency,UISO,inactive
same,Potency,C33A,inactive
C1=C2CCCN[C@H]2[C@@H]2C[C@H]1[C@@H]1CCCCN1C2,max response,CRL-7250 [1],-2.39%
same,outcome,HaCat [2],inactive
same,max response,KB-3-1,9.36%
same,outcome,NIH3T3 [3],inactive
same,outcome,HACAT [5],inactive
same,Potency,MCC-13,inactive
same,Potency,MCC-26,inactive
same,Potency,MKL-1,inactive
same,Potency,MKL-2,inactive
same,outcome,NIH3T3 [4],inactive
same,Potency,UISO,inactive
same,Potency,WaGa,inactive
O=C1C(I)=CC(=C(c2cc(I)c(O)c(I)c2)c2ccccc2C(=O)O)C=C1I,outcome,CRL-7250 [1],inactive
same,outcome,HaCat [2],inactive
same,max response,KB-3-1,-3.52% and 5.85%
same,outcome,NIH3T3 [3],inactive
same,outcome,CRL-7250 [6],inactive
same,outcome,HACAT [5],inactive
same,Potency,MKL-1,inactive
same,Potency,MKL-2,inactive
same,outcome,NIH3T3 [4],inactive
same,Potency,UISO,inactive
same,Potency,WaGa,inactive
same,Potency,C33A,inactive
CN1CCN(c2ccc([N+](=O)[O-])c3no[n+]([O-])c23)CC1,max response,CRL-7250 [1],3.76% and -14.8%
same,max response,HaCat [2],4.94% and 1.91%
same,outcome,KB-3-1,inactive
same,max response,NIH3T3 [3],0.637%
same,outcome,NIH3T3 [3],inactive
same,Potency,MCC-13,inactive
same,Potency,MKL-1,inactive
same,outcome,NIH3T3 [4],inactive
same,Potency,UISO,inactive
same,Potency,C33A,inactive
CC[C@H]1C=CC=CC[C@@H](C)[C@H](O)[C@@](C)(O)C(=O)[C@@H](C)[C@H](O)[C@@H](C)C(=O)[C@@H](C)[C@H](O)[C@@H](C)C=CC(=O)O[C@@H]2[C@@H](C)[C@H](CC1)O[C@]1(CC[C@H](C)[C@H](C[C@@H](C)O)O1)[C@H]2C,Potency,CRL-7250 [1],18700 nM (active)
same,Potency,HEK293,332 nM (active)
same,Potency,KB-3-1,372 nM (active)
same,Potency,NIH3T3 [3],16600 nM (active)
same,Potency,MKL-1,296 nM (active)
same,Potency,MKL-2,93.5 nM (active)
same,Potency,UISO,1660 nM (active)
same,Potency,WaGa,662 nM (active)
O=C(O)COc1nc(Cl)c(Cl)cc1Cl,max response,CRL-7250 [1],-6.6%
same,max response,HEK293,-3.5%
same,max response,KB-3-1,-16.3%
same,max response,NIH3T3 [3],-4.26%
same,Potency,MCC-13,inactive
same,Potency,MCC-26,inactive
same,Potency,MKL-1,inactive
same,Potency,MKL-2,inactive
same,Potency,UISO,inactive
same,Potency,WaGa,inactive
same,Potency,C33A,inactive
